Assay results from paper PMC4081100, “A DNA-binding-site landscape and regulatory network analysis for NAC transcription factors in Arabidopsis thaliana”.

Columns and labels:
Assay in all cases: universal protein binding microarray (PBM); transcription factors of Arabidopsis thaliana; high values mean tight binding
Settings in all cases: protein: recombinant; tags: GST; chain copies: 2; dsDNA, one strand shown
[1] = target: T1, GST-ANAC092(1-176) (Arabidopsis thaliana, UniProt Q9FKA0 1-176)
T1 sequence: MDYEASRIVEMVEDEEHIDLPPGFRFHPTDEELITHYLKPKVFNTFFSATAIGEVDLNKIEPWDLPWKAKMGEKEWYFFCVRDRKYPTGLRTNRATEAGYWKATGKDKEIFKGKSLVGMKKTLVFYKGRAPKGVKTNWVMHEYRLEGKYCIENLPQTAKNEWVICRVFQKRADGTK
Method in brief: (§1)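 Binding is expressed as the normalised enrichment score (E-score). Proteins carrying a GST tag, whether NAC-domain, full-length or DNA-binding-domain forms, were induced in cells, and zinc acetate was added for zinc-finger proteins. After purification on glutathione–Sepharose 4B and quantification by A280 or anti-GST western blot, each was applied in duplicate at 200 to 500 nM final to custom all-10-mer Agilent 4 × 180K arrays made double-stranded by primer extension. Gapped and ungapped 8-mers were scored.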

[2] = target: T2, GST-ANAC019 NAC domain (Arabidopsis thaliana, UniProt Q9C932 14-162)
T2 sequence: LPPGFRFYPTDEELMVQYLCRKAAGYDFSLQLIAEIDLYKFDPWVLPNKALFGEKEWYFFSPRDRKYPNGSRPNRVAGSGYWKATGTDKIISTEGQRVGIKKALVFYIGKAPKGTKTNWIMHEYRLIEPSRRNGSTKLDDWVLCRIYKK
Method in brief: as §1

[3] = target: T3, GST-ANAC055(1-171) (Arabidopsis thaliana, UniProt Q9LDY8 1-171)
T3 sequence: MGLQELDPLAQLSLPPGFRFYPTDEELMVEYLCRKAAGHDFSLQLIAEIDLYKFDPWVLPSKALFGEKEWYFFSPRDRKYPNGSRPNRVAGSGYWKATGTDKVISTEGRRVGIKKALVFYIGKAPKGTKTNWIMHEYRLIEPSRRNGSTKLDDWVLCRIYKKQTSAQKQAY
Method in brief: as §1

[4] = target: T4, GST-ATAF1 NAC domain (Arabidopsis thaliana, UniProt Q39013 7-158)
T4 sequence: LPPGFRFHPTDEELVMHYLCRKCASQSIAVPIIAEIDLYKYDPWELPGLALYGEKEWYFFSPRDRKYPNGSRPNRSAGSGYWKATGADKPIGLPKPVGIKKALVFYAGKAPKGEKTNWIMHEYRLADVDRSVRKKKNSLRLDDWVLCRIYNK
Method in brief: as §1

[5] = target: T5, GST-ANAC092(1-285) full length (Arabidopsis thaliana, UniProt Q9FKA0 1-285)
T5 sequence: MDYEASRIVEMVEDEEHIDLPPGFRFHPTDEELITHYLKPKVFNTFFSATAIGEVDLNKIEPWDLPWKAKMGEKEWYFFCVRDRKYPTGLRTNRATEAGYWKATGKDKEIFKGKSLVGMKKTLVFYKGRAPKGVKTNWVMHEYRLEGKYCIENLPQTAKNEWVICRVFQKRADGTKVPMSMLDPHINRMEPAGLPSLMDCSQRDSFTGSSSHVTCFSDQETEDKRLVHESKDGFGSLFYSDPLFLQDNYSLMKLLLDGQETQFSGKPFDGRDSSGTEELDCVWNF
Method in brief: as §1

[6] = target: T6, GST-NAP(1-166) (Arabidopsis thaliana, UniProt O49255 1-166)
T6 sequence: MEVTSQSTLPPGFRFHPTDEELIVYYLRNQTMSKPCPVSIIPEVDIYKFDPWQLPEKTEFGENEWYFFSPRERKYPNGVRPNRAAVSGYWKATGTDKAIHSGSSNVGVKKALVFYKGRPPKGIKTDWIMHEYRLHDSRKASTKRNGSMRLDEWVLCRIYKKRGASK
Method in brief: as §1

[7] = target: T7, GST-NST2(1-184) (Arabidopsis thaliana, UniProt Q9M274 1-184)
T7 sequence: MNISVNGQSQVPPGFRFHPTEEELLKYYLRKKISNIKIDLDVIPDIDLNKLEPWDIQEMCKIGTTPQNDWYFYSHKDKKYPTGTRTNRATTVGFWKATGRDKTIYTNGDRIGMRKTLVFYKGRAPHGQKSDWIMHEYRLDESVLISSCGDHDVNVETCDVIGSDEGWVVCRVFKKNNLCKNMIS
Method in brief: as §1

[8] = target: T8, GST-SND1(1-203) (Arabidopsis thaliana, UniProt Q9LPI7 1-203)
T8 sequence: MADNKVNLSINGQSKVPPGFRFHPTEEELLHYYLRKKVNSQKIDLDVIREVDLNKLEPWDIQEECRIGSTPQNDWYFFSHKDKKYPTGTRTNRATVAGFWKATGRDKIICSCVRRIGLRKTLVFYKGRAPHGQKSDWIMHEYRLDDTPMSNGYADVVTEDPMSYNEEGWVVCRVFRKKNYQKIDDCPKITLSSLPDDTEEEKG
Method in brief: as §1

[9] = target: T9, GST-VND3 NAC domain (Arabidopsis thaliana, UniProt Q9FH59 12-162)
T9 sequence: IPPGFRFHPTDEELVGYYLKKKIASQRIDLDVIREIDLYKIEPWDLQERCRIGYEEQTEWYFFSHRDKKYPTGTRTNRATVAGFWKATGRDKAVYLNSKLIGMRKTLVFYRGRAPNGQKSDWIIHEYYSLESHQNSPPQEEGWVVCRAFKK
Method in brief: as §1

[10] = target: T10, GST-VND7 NAC domain (Arabidopsis thaliana, UniProt Q9C8W9 9-158)
T10 sequence: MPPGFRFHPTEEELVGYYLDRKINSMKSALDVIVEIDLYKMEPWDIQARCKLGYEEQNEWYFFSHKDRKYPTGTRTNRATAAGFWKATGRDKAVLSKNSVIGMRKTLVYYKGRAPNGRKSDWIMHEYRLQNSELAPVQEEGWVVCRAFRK
Method in brief: as §1

[11] = target: GST-NTL6(1-168) (Arabidopsis thaliana, UniProt Q9SCK6 1-168)
Chain of GST-NTL6(1-168) (Q9SCK6 1-168): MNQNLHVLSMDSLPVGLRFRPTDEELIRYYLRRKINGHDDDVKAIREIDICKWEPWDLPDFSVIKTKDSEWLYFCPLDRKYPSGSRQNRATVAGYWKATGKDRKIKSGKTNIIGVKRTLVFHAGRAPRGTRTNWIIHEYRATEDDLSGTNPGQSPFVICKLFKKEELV
Method in brief: as §1

[12] = target: T11, GST-NTL8 NAC domain (Arabidopsis thaliana, UniProt Q9XIN7 14-156)
T11 sequence: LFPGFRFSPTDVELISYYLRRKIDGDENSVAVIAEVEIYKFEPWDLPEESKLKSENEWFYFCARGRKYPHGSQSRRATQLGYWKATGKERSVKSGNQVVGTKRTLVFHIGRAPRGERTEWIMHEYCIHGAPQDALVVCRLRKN
Method in brief: as §1

| Sequence | binding signal [1] [E-score] | binding signal [2] [E-score] | binding signal [3] [E-score] | binding signal [4] [E-score] | binding signal [5] [E-score] | binding signal [6] [E-score] | binding signal [7] [E-score] | binding signal [8] [E-score] | binding signal [9] [E-score] | binding signal [10] [E-score] | binding signal [11] [E-score] | binding signal [12] [E-score] |
| --- | --- | --- | --- | --- | --- | --- | --- | --- | --- | --- | --- | --- |
| ACGTCACC | 0.452 | 0.308 | 0.32 | 0.311 | 0.463 | 0.356 | 0.237 | 0.408 | 0.239 | 0.28 | – | – |
| ATTTCGTG | 0.389 | 0.174 | 0.22 | 0.154 | 0.422 | 0.133 | 0.136 | 0.109 | 0.191 | 0.157 | – | – |
| TACCTTAA | 0.193 | – | 0.0879 | 0.131 | 0.26 | – | 0.149 | 0.291 | 0.16 | 0.0949 | 0.42 | 0.298 |
| GCGTGTGA | 0.374 | 0.191 | 0.23 | 0.226 | 0.419 | 0.145 | 0.189 | 0.17 | 0.14 | 0.0819 | – | – |
| ATGCGTGC | 0.429 | 0.276 | 0.217 | 0.21 | 0.452 | 0.273 | 0.221 | 0.292 | 0.191 | 0.138 | – | – |
| AAGGGAAA | 0.195 | – | – | 0.166 | 0.0848 | – | – | 0.117 | 0.0609 | 0.0885 | 0.166 | 0.476 |
| ACGCATCC | 0.388 | 0.216 | 0.194 | 0.195 | 0.431 | 0.256 | 0.173 | 0.397 | 0.16 | 0.231 | – | – |
| GCGTACGC | 0.402 | 0.287 | 0.265 | 0.16 | 0.418 | 0.226 | 0.251 | 0.288 | 0.0861 | 0.346 | – | – |
| AAAGCAAC | 0.268 | – | 0.0548 | – | 0.373 | – | 0.277 | 0.401 | 0.0501 | 0.145 | 0.0839 | 0.0929 |
| ATTGCTTA | 0.273 | – | – | – | 0.319 | – | 0.288 | 0.457 | 0.16 | 0.172 | 0.423 | 0.0937 |
| ACACGCGA | 0.461 | – | – | – | 0.478 | 0.147 | 0.212 | 0.309 | 0.0551 | 0.124 | 0.125 | – |
| ACGGCAAC | 0.401 | 0.386 | 0.375 | 0.288 | 0.42 | 0.264 | 0.264 | 0.246 | 0.326 | 0.331 | – | – |
| ATACGTTA | 0.443 | 0.074 | 0.139 | 0.273 | 0.451 | 0.169 | 0.214 | 0.433 | 0.274 | 0.146 | – | – |
| AGCGTGTC | 0.398 | 0.206 | 0.174 | 0.165 | 0.432 | 0.0924 | 0.107 | 0.131 | 0.156 | 0.208 | – | – |
| TGAAGTAA | 0.242 | – | 0.155 | 0.169 | 0.323 | – | 0.324 | 0.424 | 0.131 | 0.132 | 0.377 | 0.437 |
| GCACGGCA | 0.449 | 0.472 | 0.448 | 0.361 | 0.461 | 0.41 | 0.164 | 0.107 | 0.408 | 0.461 | – | – |
